# How the values were obtained:
# Test in all cases: PBM binding z-score (relative to random genomic background probes); higher = stronger binding; sequences stand for … in GC…GCGATTGACAGCGTAGAATGAAGG
# [1] = tested on: FXR:RXRa (NR concentration 270 nM, RXRa partner concentration 90 nM)
# How it was run: (§1)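 Custom Agilent 4×180K protein-binding microarrays carried double-stranded probes, each with a 34-nt variable region. These regions held direct-repeat seeds, single-nucleotide variants, half-site ablations and random human genomic background sequences. Ligand-free nuclear receptor dimers were incubated on the arrays for 1 h, antibodies against each partner (one per run) detected binding, and scanned fluorescence was regression-normalized. Binding z-scores take the random background probes as reference.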
# [2] = tested on: LXRa:RXRa (NR concentration 270 nM, RXRa partner concentration 90 nM)
# How it was run: as §1
# [3] = tested on: LXRa homodimer (NR concentration 270 nM)
# How it was run: as §1
# [4] = tested on: LXRb:RXRa (NR concentration 270 nM, RXRa partner concentration 90 nM)
# How it was run: as §1
# [5] = tested on: LXRb homodimer (NR concentration 270 nM)
# How it was run: as §1
# [6] = tested on: PPARa:RXRa (NR concentration 270 nM, RXRa partner concentration 90 nM)
# How it was run: as §1
# [7] = tested on: PPARg:RXRa (NR concentration 180 nM, RXRa partner concentration 90 nM)
# How it was run: as §1
# [8] = tested on: PPARg:RXRa 270nM:90nM, anti-RXR (NR concentration 270 nM, RXRa partner concentration 90 nM)
# How it was run: as §1
# [9] = tested on: PPARg:RXRa 30nM:10nM, anti-RXR (NR concentration 30 nM, RXRa partner concentration 10 nM)
# How it was run: as §1
# [10] = tested on: PPARg:RXRa 90nM:30nM, anti-RXR (NR concentration 90 nM, RXRa partner concentration 30 nM)
# How it was run: as §1
# [11] = tested on: PPARg:RXRa DBDmut IVT, anti-RXR (DBD mutation: RXRa K156A/R161A, NR concentration 270 nM, RXRa partner concentration 90 nM)
# How it was run: as §1
# [12] = tested on: PPARg:RXRa IVT, anti-PPARg (NR concentration 270 nM, RXRa partner concentration 90 nM)
# How it was run: as §1
# [13] = tested on: PPARg DBDmut:RXRa IVT, anti-PPARg (DBD mutation: PPARg1 K132A/R137A, NR concentration 270 nM, RXRa partner concentration 90 nM)
# How it was run: as §1
# [14] = tested on: PPARg DBDmut IVT, anti-PPARg (DBD mutation: PPARg1 K132A/R137A, NR concentration 270 nM)
# How it was run: as §1
# [15] = tested on: PPARg homodimer (NR concentration 180 nM)
# How it was run: as §1
# [16] = tested on: PXR:RXRa (NR concentration 270 nM, RXRa partner concentration 90 nM)
# How it was run: as §1
# [17] = tested on: PXR homodimer (NR concentration 270 nM)
# How it was run: as §1
# [18] = tested on: RARa:RXR (NR concentration 270 nM, RXRa partner concentration 90 nM)
# How it was run: as §1
# [19] = tested on: RARa homodimer (NR concentration 270 nM)
# How it was run: as §1
# [20] = tested on: RARb:RXRa (NR concentration 270 nM, RXRa partner concentration 90 nM)
# How it was run: as §1
Sequence,PBM binding z-score [1],PBM binding z-score [2],PBM binding z-score [3],PBM binding z-score [4],PBM binding z-score [5],PBM binding z-score [6],PBM binding z-score [7],PBM binding z-score [8],PBM binding z-score [9],PBM binding z-score [10],PBM binding z-score [11],PBM binding z-score [12],PBM binding z-score [13],PBM binding z-score [14],PBM binding z-score [15],PBM binding z-score [16],PBM binding z-score [17],PBM binding z-score [18],PBM binding z-score [19],PBM binding z-score [20]
TCTTGTAGATCACGCAGGTTAAGAAAGCCTGAGT,0.613,0.539,-0.162,0.551,-0.17,1.09,-0.0924,1.37,2.72,1.89,2.2,1.64,0.55,0.645,0.083,0.585,0.000906,0.685,0.00384,0.386
CCGAGTGGGGCATAAGGTTACCATAAGCCAGCCC,0.498,1.86,-0.512,0.83,-1.04,2.05,2.19,3.09,1.06,2.66,2.28,2.81,-1.47,-1.33,0.587,0.569,-0.243,1.27,-0.802,1.35
TCATATAGTTAAATGCTAGGTGAAAGTCCGATCT,0.982,0.66,0.335,0.729,0.331,0.834,0.464,2.11,3.69,2.89,2.22,0.879,0.746,1.69,1.11,0.631,0.356,0.763,1.49,0.272
ATATGTCGGTTAGCTGGGGTCATTCAGACTAGGC,3.68,4.3,2.96,4.36,1.24,4.39,1.86,2.65,0.599,1.75,1.3,2.25,0.889,0.777,1.85,5.49,3.48,5.05,0.853,2.62
TCATATAGGTAATTCAGGTGAAAGTCGGCATCTA,1.4,1.17,0.456,1.25,0.393,1.87,1.09,2.58,4.33,3.59,4.31,3.55,1.64,1.6,1.41,0.703,0.443,1.34,1.6,0.546
CCTATTAGTTGACCATAAGGGCTACCGAAGCTCG,0.118,0.0436,0.338,0.131,0.649,-0.0868,0.355,0.0189,0.219,0.0475,0.457,0.104,0.267,0.311,1.99,0.0462,0.632,0.373,1.97,0.623
TAGCCTAGGTTATTCAGGGGCCAGTATAGAAAGC,0.502,1.27,-0.0903,1.24,0.216,0.523,0.241,-0.0507,-0.33,0.0793,0.707,0.703,0.674,-0.312,-0.0619,0.0716,-0.463,0.719,-0.306,1.13
ATCGAAAGGTCGACGAGGTGAGTCTACACCGTTT,4.73,3.39,-0.244,2.47,0.381,4.55,2.93,3.2,0.846,1.9,0.545,2.03,1.28,0.606,1.13,3.31,0.495,3.84,0.442,3.98
TCTCGGAGGACACGAAAGGTAAGAGCTCGACATC,0.311,-0.0644,-0.636,-0.242,-1.12,0.039,0.278,0.941,2.19,1.28,1.28,-0.239,-1.14,-1.23,-0.641,-0.211,-0.673,-0.135,-0.792,1.59
GCTTCTAGGTCAACTGATGGTCAGCTAAAGCTCG,4.49,3.12,0.562,2.48,1.06,4.69,6.35,5.64,3.01,5.05,7.69,7.25,0.0953,0.797,2.01,1.97,-0.405,3.16,0.124,4.42
TTACCAAGGTGAAAGGTCGTTGTTGCACGCCTTG,3.74,3.17,0.187,3.12,-0.415,5.29,8.39,7.47,6.57,8.04,2.71,4.85,-0.135,0.857,1.39,3.78,0.253,5.2,-0.175,3.09
ACTATTAGTTGAGACGAGGGCAACCGATAGGTTG,0.538,0.128,0.022,0.22,0.0471,0.636,0.774,0.555,0.376,0.316,0.0589,0.536,0.785,0.574,0.059,1.64,0.413,0.859,0.982,1.24
TGAATGAGGTTATAAGATCAGGGCACGTTGCAAA,1.49,1.49,0.117,1.32,0.0684,2.9,1.62,1.95,0.914,1.63,1.2,2.64,0.65,0.308,0.364,1.19,-0.152,1.77,0.42,1.48
TAGCCTAGGCCAGATCGGGCCAGTATACGCTATA,-0.616,-1.17,-0.865,-1.22,-1.15,-1.12,0.0311,-1.24,-0.873,-1.05,-0.93,-0.678,-0.211,-0.658,-1.06,-0.946,-0.923,-0.593,-1.1,-0.396

# Reference: the supplement of paper PMC6555819
